Compound activity: PubChem BioAssay, Johns Hopkins Ion Channel Center
Shown are actives, neighbours in structure and some others; about 1.6% of the full set was active somewhere.
KCNQ2 inh: rat KCNQ2 potassium channel inhibitors, primary screen, cell-based, CHO-K1, FluxOR thallium flux, B-score; Potassium voltage-gated channel subfamily KQT member 2 (Rattus norvegicus), O88943; 20 min; stronger effect = lower value; B-score at 10 µM; 310,000 tested, 1.1% active; AID 2156, 2009;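 active = fluorescence ratio B-score at most minus 3 library SDs, with starting brightness B-score within 2 library SDs, cut at about -5.5 in these data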
KCNQ2 pot: potentiators of rat KCNQ2 potassium channel | Potassium voltage-gated channel subfamily KQT member 2 (Rattus norvegicus), O88943 | CHO-K1 KCNQ2, FluxOR thallium flux fluorescence; stronger effect = higher value | B-score at 10 µM | 310,000 tested, 0.54% active;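 active = fluorescence ratio B-score at least 3 SD of library B-scores, with initial fluorescence B-score within 3 of them, cut at about 5.3 in these data; same plate scores as AID 2156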;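 note: B-score of peak minus minimum over baseline fluorescence ratio after K+ and Tl+ stimulus; positive B-score means potentiation of KCNQ2 with more thallium influx and brighter signal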
Kir21 confirm: mouse Kir2.1 channel blockers, retest, confirmation, cell-based, FluxOR thallium flux, duplicate | shares compounds with KCNQ2 pot | Kir2.1-expressing cells, FluxOR thallium flux fluorescence; stronger effect = lower value | Tl flux remaining, % of negative control (stronger effect = lower value), % at 10 µM | 2,300 tested, 41% active | AID 2032, 2009;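 active = Primary-screen hit whose thallium flux fell at least 3 control SD below untreated wells in both duplicates, with normal baseline fluorescence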
HEK293 ctr: alters thallium flux in parental HEK293 cells, Kir2.1 counter-screen | shares compounds with KCNQ2 pot | FluxOR thallium flux fluorescence; 0% = unstimulated blank wells | FluxOR signal as % of negative control (100 = no effect), % at 10 µM | 2,300 tested, 19% active | AID 2105;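 active = dye signal at least 3 control SD above or below untreated wells in both duplicates, raw fluorescence within 3, either direction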;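 note: percent is based on the flux ratio of peak minus minimum fluorescence over baseline F0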
CHO-K1 Tl ctr: nonspecific thallium flux increase in parental CHO-K1, confirmation, counter-screen for KCNQ2 potentiator project, cell-based, FluxOR thallium flux, duplicate; 1,200 tested, 43% active; AID 2282, 2010; parental CHO-K1 cells, FluxOR thallium flux fluorescence; zero = vehicle mean+3SD, 100% = vehicle-minus-blank window; shares compounds with KCNQ2 pot; activity increase over 3SD of controls, % at 10 µM;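 active = signal rise of at least 3 SD above the untreated control mean, in both duplicate wells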;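 note: counter screen of KCNQ2 potentiator hits so any rise reflects channel-independent effects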
KCNQ1 sel pot: human KCNQ1 channel potentiation off-target, confirmation, selectivity assay for KCNQ2 potentiator project, cell-based, CHO, FluxOR thallium flux | shares compounds with KCNQ2 pot | CHO KCNQ1 stable, FluxOR thallium flux fluorescence; beyond 3SD, as % of vehicle-control signal | activation over 3SD threshold, % at 10 µM | 1,200 tested, 28% active;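 active = fluorescence ratio rise of at least 3 SD of vehicle wells above their mean, in both replicate wells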
KCNQ2 pot conf: rat KCNQ2 channel potentiators, confirmation, cell-based, CHO, FluxOR thallium flux, duplicate | shares compounds with KCNQ2 pot | potentiation, less the hit threshold, % at 10 µM | 1,200 tested, 68% active | CHO-KCNQ2 cells, FluxOR thallium flux fluorescence;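 active = fluorescence ratio rising 3 SD or more over the vehicle control mean in both replicates, plus primary screen hit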;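 note: peak minus minimum thallium fluorescence divided by baseline after K/Tl stimulus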
Kir21 spec: mouse Kir2.1 channel activation off-target, confirmation, selectivity assay for KCNQ2 potentiator project, cell-based, HEK293, FluxOR thallium flux | shares compounds with KCNQ2 pot | HEK293 Kir2.1, FluxOR thallium flux fluorescence | activity over 3SD threshold, % at 10 µM | 1,200 tested, 2% active | AID 2345, 2010;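 active = fluorescence ratio rise of at least 3 SD above the vehicle-control mean, seen in both replicates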
Numbers stand for hits.

Screening CO/N=C(/COc1ccc(F)cc1)c1ccc(OC)cc1 returned KCNQ2 inh inactive.
Screening CCC1CCCCN1C(=S)NC(=O)c1cccc([N+](=O)[O-])c1 (stereo not given) returned KCNQ2 inh inactive, KCNQ2 pot inactive, Kir21 confirm inactive and HEK293 ctr 348%.
For COc1ccc(C(C)NC(=S)NCc2ccc(F)cc2)cc1 (stereo not given) the results were KCNQ2 inh inactive and KCNQ2 pot inactive.
O=C1/C(=C2\C(=O)N(Cc3ccc(F)cc3)c3ccccc32)SC(=S)N1CCS(=O)(=O)O was read as KCNQ2 inh inactive.
`COc1ccc(S(=O)(=O)N2CCCCC2)cc1NC(=O)CCNC(=O)c1ccc(Br)cc1` gave KCNQ2 inh inactive.
For Cc1c(NC(=O)C(C)OC(=O)c2ccc(Br)o2)c(=O)n(-c2ccccc2)n1C (stereo not given) the results were KCNQ2 inh inactive and KCNQ2 pot inactive.
Screening O=C(O)CN1C(=O)/C(=C2\C(=O)N(Cc3ccccc3Cl)c3ccccc32)SC1=S returned KCNQ2 inh inactive, KCNQ2 pot 6.2, Kir21 confirm inactive, HEK293 ctr inactive, CHO-K1 Tl ctr inactive, KCNQ1 sel pot inactive, KCNQ2 pot conf inactive and Kir21 spec inactive.
For Cc1sc2ncnc(N/N=C/c3ccccc3O)c2c1C the results were KCNQ2 inh inactive.
CCCN(C(=O)CSc1n[nH]c(-c2ccc(OC)cc2)n1)c1c(N)n(Cc2ccccc2)c(=O)[nH]c1=O was read as KCNQ2 inh inactive.
CC(=O)c1ccc(N2CCN(S(=O)(=O)c3c(C(=O)N4CCCC4)c(C)n(C)c3C)CC2)cc1 was read as KCNQ2 inh inactive.
For CSCCC(NS(=O)(=O)c1cccs1)C(=O)NCc1ccccc1 (stereo not given) the results were KCNQ2 inh inactive and KCNQ2 pot inactive.
For CC1=C(C(=O)O)N2C(=O)C(NC(=O)c3nn(C)cc3Cl)C2SC1 (stereo not given) the results were KCNQ2 inh inactive.
Screening CCn1cc(CCC(=O)NC(C)c2ccccc2)c2ccccc21 (stereo not given) returned KCNQ2 inh inactive, KCNQ2 pot inactive, Kir21 confirm inactive and HEK293 ctr inactive.
For Cc1c(C)n(Cc2ccccc2)c2ccc(C(=O)OCCCN(C)C)cc12 the results were KCNQ2 inh inactive, Kir21 confirm 24.5% and HEK293 ctr inactive.
CC1(c2cccc(Br)c2)NC(=O)NC1=O (stereo not given) was read as KCNQ2 inh inactive and KCNQ2 pot inactive.
O=C(NNC(=O)C12CC3CC(CC(Cl)(C3)C1)C2)c1csc(N2CCOCC2)n1 was read as KCNQ2 inh inactive and KCNQ2 pot inactive.
Screening Cc1c(NC(=O)COC(=O)c2ccc(Br)o2)c(=O)n(-c2ccccc2)n1C returned KCNQ2 inh inactive, Kir21 confirm inactive and HEK293 ctr inactive.
CCc1ccccc1NC(=S)Nn1cnnc1 was read as KCNQ2 inh inactive and KCNQ2 pot inactive.
For Cc1cc(Cl)ccc1OCC(=O)N1CCCN(C(=O)COc2ccc(Cl)cc2C)CC1 the results were KCNQ2 inh inactive.
Screening Cc1ccc2c(CN3CCCCC3C)cc(=O)oc2c1C (stereo not given) returned KCNQ2 inh inactive, KCNQ2 pot 24, Kir21 confirm inactive, HEK293 ctr inactive, CHO-K1 Tl ctr inactive, KCNQ1 sel pot inactive, KCNQ2 pot conf inactive and Kir21 spec inactive.
CCCCn1c(N)c(N(Cc2ccccc2OC)C(=O)COc2ccc(C)cc2)c(=O)[nH]c1=O was read as KCNQ2 inh inactive and KCNQ2 pot inactive.
CCCCN(C)CCCNC(=O)c1cn(CC)c2ccc(S(=O)(=O)N3CCOCC3)cc2c1=O was read as KCNQ2 inh inactive.
